In PubChem BioAssay (NCI):
The panel holds about 83,000 compounds, 20% with a hit somewhere; the sample as a whole holds those more often.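 Single-dose data. Exposure time 48 hours. Values below 10 considered active.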 Values without a mark were called inactive. Active and inactive are the calls of the source.

tested on: HL-60(TB) leukemia; assay: NCI-60 one-dose screen, 48 h (100 = growth as untreated, 0 = no growth, -100 = all killed); details: 10 µM unless noted

Row | Structure (SMILES) | growth
1 | COCCNC(C)=O | 107%
2 | CCCCOc1ncnc2nc[nH]c12 | 99.4%
3 | O=C(Nc1cccc(-n2cc(-c3ccncc3)c(-c3cc(O)cc(Cl)c3)n2)c1)Nc1ccc(Cl)c(C(F)(F)F)c1 | -26.9% (active)
4 | NNC(=S)N/N=C/c1ccccn1 | 1% (active)
5 | CCCn1c2cc(OCc3cn(-c4ccc(Br)cc4)nn3)ccc2c2ccnc(C)c21 | -61.3% (active)
6 | NC(=S)N/N=C/c1ncccc1O | -23.2% (active)
7 | CC(=O)O[C@H]1[C@@H]2OC(=O)C(CSc3ccccc3)[C@@H]2C[C@H]2O[C@]2(C)CC/C=C(\C)CCC[C@@H]1C (stereo not given in full) | 25.8%
8 | C#CCOc1cccc(Nc2ncnc3c(NC(=O)CCl)cccc23)c1 | -59.1% (active)
9 | Oc1cccc2c1NCCC2 | 7.84% (active)
10 | O=C1/C(=C/c2ccccc2)CCc2nc3ccccc3c(/C=C/c3ccc(Cl)cc3)c21 | 83.2%
11 | COc1cc(/C=C/c2cc(/C=C/c3ccc(O)c(OC)c3)n(C(=O)Nc3ccc(C)cc3C)n2)ccc1O | -30.4% (active)
12 | C[C@@H](NC(=O)c1ncnc(N)c1Cl)c1ncc(C(=O)Nc2cc(C(F)(F)F)c(Cl)cn2)s1 | 35.4%
13 | CNC(=O)c1cn2c3c(c(N4CCN(C)CC4)c(F)cc3c1=O)OC[C@@H]2C | 99.3%
14 | CN(C)c1ccc(N=Nc2cccc3ccccc23)cc1 | 77.4%
15 | COc1cc(-c2cc(-c3ccc(Nc4ccnc5cc(Cl)ccc45)cc3)nc(N3CCOCC3)n2)cc(OC)c1OC | 68.2%
16 | Cn1c(Nc2ccc(C(F)(F)F)cc2)nc2cc(Oc3ccnc(-c4ncc(C(F)(F)F)[nH]4)c3)ccc21 | 30.3%
17 | COc1cccc(-c2cc(C(=O)Nc3ccc(/C=C/c4ccc(OC5CCN(C)CC5)cc4)cc3)ccc2OC)c1 | 9.98% (active)
18 | COc1ccc(/C(C)=N/NS(=O)(=O)c2ccc(C)cc2)cc1OC | 97.6%
19 | COc1cc(Nc2ccnc(NCCNc3ccnc4cc(Cl)ccc34)n2)cc(OC)c1 | 11.9%
20 | CCN(CC)S(=O)(=O)c1cccc([N+](=O)[O-])c1 | 95.5%

Row | Structure (SMILES) | growth
21 | C=C(C)[C@@H]1CC[C@]2(COCCCN)CC[C@]3(C)[C@H](CC[C@@H]4[C@@](C)(CCCNCCCN)[C@H](C(=C)C)CC[C@]43C)[C@@H]12 | -9.28% [100 µM] (active)
22 | COc1ccc(Nc2nc(SC)nc(-c3cccc([N+](=O)[O-])c3)c2C#N)cc1 | 112%
23 | O=C(c1ccccc1)C(Br)C(Br)c1ccccc1 (stereo not given) | 39.5%
24 | COc1cc(C2CC(=O)c3ccccc3N2)cc(OC)c1OC (stereo not given) | 98.8%
25 | COc1ccc(C(=O)Cn2c(C(=O)c3ccccc3)nc3ccccc32)cc1 | -27.5% (active)
26 | C=C(C)[C@@H]1CC[C@]2(COC(=O)c3ccccc3C(=O)O)CC[C@]3(C)[C@H](CC[C@@H]4[C@@]5(C)CC[C@H](OC(=O)c6ccccc6C(=O)O)C(C)(C)[C@@H]5CC[C@]43C)[C@@H]12 | 37.8% [100 µM]
27 | COc1ccc2c(c1)N(Cc1ccc(Cl)cc1)CCC2N1CCCC1=O (stereo not given) | 53.9%
28 | CN(C)C(=O)c1cc2cnc(Nc3ccc(-c4csc5c(=O)cc(N6CCOCC6)oc45)cc3)nc2n1C1CCCC1 | -46.7% (active)
29 | O=C(Nc1ccccc1)c1cc2ccccc2s1 | 61.6%
30 | NC1CCC(Nc2nc(NCc3cc(Cl)ccc3O)c3ncn(C4CCCC4)c3n2)CC1 (stereo not given) | -41.1% (active)
31 | CNc1cccc2c1C(=O)c1cccc(N)c1C2=O | 34.4%
32 | N#C/C(=C\c1c(-c2ccccc2)[nH]c2ccccc12)C(N)=O | 39.6%
33 | O=C(Nc1cccc(-n2ccc3c(NC(=O)c4ccccc4)nccc32)c1)Nc1cc(C(F)(F)F)cc(C(F)(F)F)c1 | -17.6% (active)
34 | O=[N+]([O-])c1cccc(-c2nc3sccn3c2-c2ccnc(NCCCNS(=O)(=O)c3ccc(F)cc3)n2)c1 | -12.9% (active)
35 | Cc1cc(N2CCN(C)CC2)nc(NCc2cc(Nc3ccnc4cc(Cl)ccc34)ccc2F)n1 | -53.5% (active)
36 | O=C1Nc2ccc(C(=O)O)cc2/C1=N/c1nnc(Sc2ccccc2)s1 | 96.4%
37 | COc1cccc(C(=O)NC(c2ccc(C)cc2)c2cc(Cl)c3cccnc3c2O)c1 (stereo not given) | 4.15% (active)
38 | Nc1ccn(C2OC(CO)C(O)C2F)c(=O)n1 (stereo not given) | 105%
39 | NC(=O)c1cccc(-c2ccccc2N2CCCCC2)c1 | 95.3%
40 | CC(=O)c1ccc2c(ccc3ccccc32)c1 | 90.6%
